Test results reported in publication PMC12670160, “A drug-repurposing screen of FDA- and EMA-approved drugs identifies two NF-κB inhibitors active against eumycetoma” (Journal of Antimicrobial Chemotherapy, 2025).
Where a name gives a salt, the structure may show the parent alone. Read-outs that look alike come from different tables or passages of the source. In all, about 5,300 compounds went through this assay and about 130 (2.5%) showed an effect of 50% or more. This is one part of a sample in which strong results are shown more often than they occur. Peptide text beside a SMILES is read from it. * marks the point of attachment. PhAc = O=C(Cc1ccccc1)*

Tested on: M. mycetomatis strain mm55
Settings: primary screen, metabolic activity vs growth control, 96 h, 2 µM, inhibitor
[1] = Madurella mycetomatis metabolic activity at 2µM (%)

Compound | % viability [%] | % viability [1] [%]
O=C(O)c1ccc(OCCn2ccnc2)cc1 [ONC0003331, dazoxiben] | 112.5 | –
Oc1c(I)cc(I)c2cccnc12 [ONC0000463, iodoquinol] | 67.55 | –
CC(C)(C)NC[C@@H](O)COc1cccc2c1CCCC2=O [ONC0002849, levobunolol] | 116.9 | –
CC1(C)Oc2ccc(C#N)cc2[C@@H](N2CCCC2=O)[C@@H]1O.CC1(C)Oc2ccc(C#N)cc2[C@H](N2CCCC2=O)[C@H]1O [ONC0001708, levcromakalim] | 57.98 | –
CSc1ccccc1Nc1nc(N2CCNCC2)nc2c(NCC3CC3)ncnc12.Cl [ONC0001097, khkin1 hydrochloride] | 76.94 | –
COc1ccc(CCO[C@@H]2CCCC[C@H]2N2CC[C@@H](O)C2)cc1OC [ONC0001796, vernakalant hydrochloride] | 98.02 | –
O=C1OC2(c3cc(I)c(O)c(I)c3Oc3c2cc(I)c(O)c3I)c2c(Cl)c(Cl)c(Cl)c(Cl)c21 [ONC0002983, rosebengallactone] | – | 60.55
NC(CC(F)C(=O)O)C(=O)O (stereo not drawn) [ONC0003677, 4fluorodlglutamic acid] | 63.49 | –
CC(=O)N(O)[C@@H]1c2cc(C#N)ccc2OC(C)(C)[C@H]1O [ONC0004430, y26763] | 123.9 | –
CC1(C)[C@@H](O)CC[C@]2(C)[C@H]3C(=O)C=C4[C@@H]5C[C@@](C)(C(=O)O)CC[C@]5(C)CC[C@@]4(C)[C@]3(C)CC[C@@H]12 [ONC0003205, enoxolone] | 101.1 | –
C[C@@H]1O[C@@]2(CS1)CN1CCC2CC1.C[C@H]1O[C@]2(CS1)CN1CCC2CC1.Cl [ONC0002680, cevimeline] | 67.14 | –
COC(=O)c1cc(OC)c2c(c1-c1c(C(=O)OC)cc(OC)c3c1OCO3)OCO2 [ONC0003333, bifendate] | 41.54 | –
CC(NC(=O)CCc1nc(=O)c2ccccc2[nH]1)c1ccccc1 (stereo not drawn) [ONC0005174, me0328] | 117.9 | –
Oc1c(Br)cc(Br)c2cccnc12 [Broxyquinoline] | 5.699 | –
Oc1c(Cl)cc(Cl)c2cccnc12 [ONC0002821, chloroxine] | 92.76 | –
CC(=O)N1CCN(c2ccc(OCC3COC(Cn4ccnc4)(c4ccc(Cl)cc4Cl)O3)cc2)CC1 (stereo not drawn) [Ketoconazole] | 1.788 | –
N#Cc1cnc2cnc(NCc3cccnc3)cc2c1Nc1ccc(F)c(Cl)c1 [ONC0001337, tcs7006] | 78.74 | –
CCC(C)n1ncn(-c2ccc(N3CCN(c4ccc(OCC5COC(Cn6cncn6)(c6ccc(Cl)cc6Cl)O5)cc4)CC3)cc2)c1=O (stereo not drawn) [Itraconazole hydrochloride] | 4.9 | –
CCCC[P+](CCCC)(CCCC)Cc1ccc(NC(=O)[C@H](Cc2ccc3ccccc3c2)N=C(NC2CCCCC2)NC2CCCCC2)cc1 [ONC0000223, win64338] | 62.1 | –
CC1(C)[C@@H](OC(=O)CCC(=O)O)CC[C@]2(C)[C@H]3C(=O)C=C4[C@@H]5C[C@@](C)(C(=O)O)CC[C@]5(C)CC[C@@]4(C)[C@]3(C)CC[C@@H]12 [ONC0000604, carbenoxolone sodium] | 49.18 | –

Compound | % viability [%] | % viability [1] [%]
CCCCCCCCCCC(CO)CCCCCCCC (stereo not drawn) [ONC0003687, 2octyldodecan1ol] | 64.53 | –
N[C@@H]1CON=C1O [ONC0000314, cycloserine d] | 88.4 | –
CCC(=O)O[C@@H](OP(=O)(CCCCc1ccccc1)CC(=O)N1C[C@H](C2CCCCC2)C[C@H]1C(=O)O)C(C)C (stereo partly drawn) [ONC0005007, fosinopril sodium monopril] | 152.1 | –
CC1C[C@H]2[C@@H]3CCC4=CC(=O)C=C[C@]4(C)[C@@]3(Cl)[C@@H](O)C[C@]2(C)[C@@]1(O)C(=O)CO (stereo partly drawn) [ONC0000301, beclomethasone] | 73.26 | –
CCOC(=O)[C@H](CCc1ccccc1)N[C@@H](C)C(=O)N1CCC[C@H]1C(=O)O [ONC0000561, enalapril maleate] | 109.8 | –
N#Cc1cnc2c(Cl)cc(NCc3cn(CCN4CCCCCC4)nn3)cc2c1Nc1ccc(F)c(Cl)c1 [ONC0000779, cot inhibitor1] | 49.03 | –
CC[C@@H]([C@H](C)O)n1ncn(-c2ccc(N3CCN(c4ccc(OC[C@@H]5CO[C@@](Cn6cncn6)(c6ccc(F)cc6F)C5)cc4)CC3)cc2)c1=O [Posaconazole] | 0.7626 | –
Nc1ncnc2c1ncn2[C@H]1CC[C@@H](CO)O1 [ONC0003689, 23dideoxyadenosine] | 49.81 | –
CCCCC(CC)CNC(=N)NC(=N)NCCCCCCNC(=N)NC(=N)NCC(CC)CCCC (stereo not drawn) [Alexidine dihydrochloride] | 2.643 | –
COc1ccccc1CC(=N)N1C[C@@H]2C(=O)CCC(c3ccccc3)(c3ccccc3)[C@@H]2C1 [ONC0001413, rp67580] | 48.12 | –
O=P(O)(O)C(O)(Cc1cnc2ccccn12)P(=O)(O)O [ONC0000278, minodronic acid hydrate] | 88.21 | –
C=CC(=O)[O-].[Na+] [ONC0002646, sodium acrylate] | 77.54 | –
CCCN(CCC)CCc1ccc(OC)c(OCCc2ccccc2)c1 [ONC0000866, ne100] | 62.29 | –
CC1(C)Oc2ccc(C#N)cc2[C@@H](OC2=CC(=O)CC2)[C@@H]1O [ONC0003452, pco 400] | 40.31 | –
CC(C)N1CCN(c2ccc(OC[C@@H]3CO[C@@](Cn4cncn4)(c4ccc(Cl)cc4Cl)O3)cc2)CC1 [ONC0002390, terconazole] | 66.82 | –
COC(=O)c1cc(OC)c2c(c1-c1c(CO)cc(OC)c3c1OCO3)OCO2 [ONC0002187, bicyclol] | 70.1 | –
COc1ccccc1N1CCN(CCN2C(=O)CC3(CCCC3)CC2=O)CC1 [ONC0002563, bmy7378] | 52.22 | –
N=C(N)N=Nc1ccc(NNC(=N)S)cc1 [ONC0002980, ambazone] | 75.31 | –
COCCn1c2c([n+](Cc3cnccn3)c1C)C(=O)c1ccccc1C2=O [ONC0001046, ym155] | 83.36 | –
O=c1[nH]c(=O)c2[nH]c(=O)[nH]c2[nH]1 [ONC0003522, uricacid] | 130.7 | –

Compound | % viability [%] | % viability [1] [%]
CCOC(=O)CNC(=O)[C@@H]1CCCN1C(=O)Cc1ccccc1 [ONC0001144, omberacetam] (PhAc-Pro-Gly-OEt) | 45.25 | –
CC(=O)O[C@@H]1CC[C@@]2(C)[C@@H](CC[C@]3(C)[C@@H]2C(=O)C=C2[C@@H]4[C@@H](C)[C@H](C)CC[C@]4(C)CC[C@]23C)[C@@]1(C)C(=O)O [ONC0002083, akba] | 67.6 | –
COc1cc(N2CCN(C(C)=O)CC2)ccc1Nc1ncc(Cl)c(Nc2ccc(N3CCN(C(C)=O)CC3)cc2OC)n1 [ONC0003574, krca0008] | 122 | –
CCN1CCC(n2cc(CNc3cc(Cl)c4ncc(C#N)c(Nc5ccc(F)c(Cl)c5)c4c3)nn2)CC1 [ONC0002075, cot inhibitor2] | 82.04 | –
CCCCCCCCCCCCOS(=O)(=O)O [ONC0004120, dodecylsulfate] | – | 112
C[C@H](N[C@@H](CCc1ccccc1)C(=O)O)C(=O)N1CCC[C@H]1C(=O)O [ONC0003897, enalaprilat] | 70.49 | –
CC(C)c1ccc2c(c1)CC[C@H]1[C@](C)(CN)CCC[C@]21C [ONC0000210, lylamine] | 63.87 | –
O=C(CCCN1CCC(n2c(O)nc3ccccc32)CC1)c1ccc(F)cc1 [ONC0002014, benperidol] | 79.93 | –
N[C@@H]1C[C@H]1c1ccccc1 (racemic) [ONC0000562, tranylcypromine sulfate] | 104.4 | –
CN[C@@H](C)C(=O)N[C@H]1CCCC[C@H]2CCC(C(=O)N[C@@H](c3ccccc3)c3cn(CCCCc4ccc(CCCCn5cc([C@@H](NC(=O)[C@@H]6CC[C@@H]7CCCC[C@H](NC(=O)[C@H](C)NC)C(=O)N76)c6ccccc6)nn5)cc4)nn3)N2C1=O (stereo partly drawn) [ONC0003931, sm164] | 63.69 | –
C[C@@H](O)[C@H](N)C(=O)N1CCC[C@H]1C(=O)N1CCC[C@H]1C(=O)N[C@H](C(N)=O)[C@@H](C)O [ONC0002215, rapastinel trifluoroacetate] (H-TPPT-NH2) | 53.54 | –
O=c1[nH]cnc2c1ncn2[C@H]1CC[C@@H](CO)O1 [ONC0004781, didanosine videx] | 107 | –
Cc1cccc(OCC(O)CNC(C)(C)C)c1C (stereo not drawn) [ONC0002362, xibenolol] | 46.41 | –
Nc1ncnc2c1ncn2[C@@H]1O[C@H](CO)C[C@H]1O [ONC0003004, cordycepin] | 108 | –
CCN(CC)S(=O)(=O)c1ccc(C(=O)O)cc1 [ONC0004305, etebenecid] | 97.53 | –
CC(C)(C)NC[C@H](O)COc1cccc2c1CCCC2=O [ONC0002946, levobunolol] | 70.13 | –
COc1ccc(/C=C2\CCCN=C2c2cccnc2)c(OC)c1 [ONC0001889, gts21] | 72.7 | –
CN(C)c1ccc(/C=C2\CCCN=C2c2cccnc2)cc1 [ONC0002266, dmabanabaseine] | 49.52 | –
CC(C)=CCC/C(C)=C/CC/C(C)=C/C=C/C(C)=C/C(=O)O [ONC0000885, peretinoin] | 65.8 | –
COC(=O)c1ccccc1O [ONC0003750, methylsalicylate] | 102.4 | –
